Source: PubChem BioAssay AID686979 (National Center for Advancing Translational Sciences (NCATS), 2013)
Where “and” joins values, the source holds several entries; their conditions need not be identical. Equal entries are not always repeated. Screen size: about 420,000 compounds; about 50,000 (12%) were called active. Inconclusive results (about 26%) are left out. The sample holds actives, similar compounds and a random draw of the others, so the mix is not that of the screen. Unmarked numbers belong to inactive results. Calls follow the shape of the dose curve; as a rule, active = well fitted inhibition curve with a large enough effect; inconclusive = small, poorly fitted or top-dose-only effect; inactive = flat fitted curve, though single readings scatter.

assay: qHTS for Inhibitors of human tyrosyl-DNA phosphodiesterase 1 (TDP1): qHTS in cells in presence of CPT; settings: chicken DT40 Tdp1-/-;hTDP1 cells + 20 nM CPT, ATP luminescence, 48 h; series mostly up to 46.2 µM; activity change, negative = growth inhibition: at the top concentration; also: nearly all actives have a fitted effect of over 55% in size
Summary of the method: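 Chicken DT40 Tdp1-/- cells stably complemented with human TDP1 were seeded at 400 cells/well in medium containing 20 nM camptothecin, exposed to pin-transferred compounds, and grown at 37 °C for at least 48 hr. Viability was read as ATP luminescence.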
% is scaled to controls: 0 for no effect and ±100 for the full control effect; potency is read from the fitted curve at half-maximal effect.

| SMILES | activity change, negative = growth inhibition [%] | Potency |
| --- | --- | --- |
| CC(=O)c1ccc(N=C2SCCCN2C(=O)C2CCCCC2)cc1 | -8.83 |  |
| CCS(=O)(=O)N1Cc2ccccc2CC1C(=O)Nc1nc2ccc(F)cc2s1 (stereo unspecified) | -0.226 |  |
| COc1cccc(NC(=O)C(Sc2nc3ccccc3c(=O)n2CC(C)C)c2ccccc2)c1 (stereo unspecified) | -22.3 |  |
| CN(C)CCCNC(=S)NCc1ccc(Cl)cc1 | -11.7 |  |
| Cc1cccc(NC(=O)Cn2c(C(F)(F)F)nc3ccccc32)c1C | -26.9 |  |
| Cc1c(NS(=O)(=O)c2ccc(Cl)cc2)c(=O)n(-c2ccccc2)n1C | -2.45 |  |
| COc1ccc(C2C(C(C)=O)=C(O)C(=O)N2Cc2cccnc2)cc1 (stereo unspecified) |  | inactive |
| Cc1ccc(NC(=O)C2CC2c2ccccc2)cc1 (stereo unspecified) | -15.6 |  |
| CC(=O)c1ccc(Nc2nc(C(N)c3ccccc3Cl)cs2)cc1 (stereo unspecified) |  | 14.6 µM (active) |
| O=C(CCc1ccccc1)Nc1ccnn1C1CCN(Cc2ccc(OCCO)cc2)CC1 | 6.63 |  |
| COc1ccc(S(=O)(=O)N2C[C@H]3CON(C)[C@H]3C[C@H]2c2cccc(Br)c2)cc1 | -28.7 |  |
| COc1cc(OC)c(OC)cc1/C=N/Nc1ncnc2c1[nH]c1ccc(C)cc12 | -13.9 |  |
| O=C(CSc1nc2[nH]c(=O)[nH]c(=O)c2s1)Nc1cccc(F)c1 | 0.666 |  |
| O=C(Nc1ccc2c(c1)OCO2)C1CC(c2c(F)cccc2Cl)=NO1 (stereo unspecified) | -29.9 |  |
| CCOC(CNC(=O)C1CCN(S(=O)(=O)c2ccc3nc4c(c(C(=O)O)c3c2)CC(C)CC4)CC1)OCC (stereo unspecified) | 5.36 |  |
| Cc1ccc(-c2nnc(SCc3ccccc3C)o2)cc1 | -2.32 |  |
| Cc1cc(/C=C2/SC(=O)N(CC(=O)N3CCCC3)C2=O)c(C)n1C | 10.4 |  |
| CCCN(CCC)C(=S)Nc1cc(C(=O)OC)ccc1C(=O)OC |  | 18.4 µM (active) |
| O=C(NN=CC=Cc1ccccc1)C(O)C(O)C(=O)NN=CC=Cc1ccccc1 (stereo unspecified) | 13.1 |  |
| C#CCOCCOCCOCCNc1nc(N2CCOCC2)nc(N2CCN(C(=O)[C@H](Cc3ccc(O)cc3)n3cc(CCO)nn3)CC2)n1 | -10 |  |
| CC(NCCc1ccc(S(N)(=O)=O)cc1)C(=O)NCc1ccccc1 (stereo unspecified) | -21.1 |  |
| CC1(C(=O)NS(=O)(=O)c2ccccc2)CCN1C(=O)c1ccccc1 (stereo unspecified) | 5.22 |  |
| COC(=O)c1ccc(-c2c(-c3ccccc3)ncc3cc(OC)c(OC)cc23)cc1 |  | 20.6 µM (active) |

| SMILES | activity change, negative = growth inhibition [%] | Potency |
| --- | --- | --- |
| CC(C)Cc1cc(C(=O)NCCc2ccccc2)no1 | -26.4 |  |
| COc1ccc(NC(=O)C2(C)Cc3c(-c4cccc(NC(C)=O)c4)ccnc3O2)cc1 (stereo unspecified) |  | 1.64 µM (active) |
| COc1ccccc1-n1cn[nH]c1=S |  | 29.1 µM (active) |
| Cc1c(Br)c([N+](=O)[O-])nn1C(C)C(=O)Nc1nccs1 (stereo unspecified) |  | inactive |
| O=C(COc1ccccc1)N1CCN=C1SCc1cccc(F)c1 | -17.8 |  |
| COc1ccc(-c2cc(C(=O)N(C)Cc3ccc(OC)c(OC)c3OC)c3ccccc3n2)cc1OC |  | 16.4 µM (active) |
| Cc1cccc(N2C(=O)c3cccnc3C2=O)c1 | 4.51 |  |
| CCNC(=S)N1CCN(CCN=CC2=C(O)CC(C)(C)CC2=O)CC1 | 3.82 |  |
| O=C1CCC(C(=O)N2CCCCO2)CN1Cc1cccc(C(F)(F)F)c1 (stereo unspecified) | -1.38 |  |
| O=c1c2ccccc2ncn1CCCCOc1ccccc1F | -27.2 |  |
| Cc1ccc2nsnc2c1S(=O)(=O)N1CCCC1C(=O)O (stereo unspecified) | 7.53 |  |
| Cc1ccc(S(=O)(=O)N2CCC(C)CC2)cc1C(=O)NCc1ccccn1 | -5.04 |  |
| COc1ccc(/C=C2\SC(=S)N(CCC(=O)Nc3ccccn3)C2=O)cc1OC | 10.6 |  |
| COc1ccc(C#Cc2c(-c3ccc(OC)cc3)oc3ccc(-c4ccc5c(c4)OCO5)cc23)cc1 | -1.98 |  |
| CCC(=O)Nc1ccc2nn(-c3ccc(F)cc3)nc2c1 | -3.15 |  |
| CCc1ccc(C(=O)OCC(=O)Nc2cccc(S(=O)(=O)NC3=NCCCCC3)c2)cc1 | 8.22 |  |
| O=C(CN1CCCCCC1)Nc1ccc(S(=O)(=O)N2CCCCC2)cc1 | -8.76 |  |
| O=C(NCCCn1ccnc1)C1CCCN(S(=O)(=O)c2cc(Cl)ccc2Cl)C1 (stereo unspecified) | -12.4 |  |
| COc1ccc(/C=C(/NC(=O)c2ccco2)C(=O)Nc2ccc(C(C)=O)cc2)cc1 | 6.29 |  |
| Cc1cccc(OCC(=O)NC2CC(C)(C)NC(C)(C)C2)c1 | 8.74 |  |
| COc1ccc(-c2noc(CCC(=O)N(C)c3ccccc3C)n2)cc1 | -22.6 |  |
| O=C(NCC(=O)N1CCN(c2ccccc2O)CC1)c1ccc2ccccc2c1 |  | 18.4 µM (active) |
| Cc1ccc(SCC(=O)Nc2nncs2)cc1 | -23.3 |  |

| SMILES | activity change, negative = growth inhibition [%] | Potency |
| --- | --- | --- |
| O=C(/C=C/c1ccccc1)Nc1nnc(SCC(=O)c2ccc3ccccc3c2)s1 | -27.6 |  |
| COc1ccc(CN(C)CCn2cc(C(=O)N3CCSCC3)nn2)cc1C | 11.4 |  |
| CC(C)(C)C(=O)Nc1ccc(C(=O)N/N=C/c2ccccc2OC(=O)c2ccc(Cl)cc2Cl)cc1 |  | 14.6 µM (active) |
| Cc1ccccc1NC(=O)c1nn(-c2ccc(F)c(F)c2)ccc1=O | -1.27 |  |
| CCOc1cc(NC(=O)c2ccco2)c(OCC)cc1NC(=O)COc1ccccc1 |  | 4.11 µM (active) |
| COc1cc(OC)c(C(=O)N2CCCC2)cc1OC | 22.1 |  |
| O=C(CSc1ccc(-c2cccs2)nn1)Nc1ccccc1F | -10.7 |  |
| Cc1cc(OCCCN2CCN(Cc3ccccc3)CC2)ccc1[N+](=O)[O-] |  | 23.1 µM (active) |
| CN(C)c1ccc(CNC23CN4CN(CN(C4)C2)C3)cc1 |  | 8.2 µM (active) |
| CCC1(CC)Cc2ccccc2-c2nc3ccccc3c(=O)n21 |  | 18.4 µM (active) |
| CN1C[C@@H](CO)O[C@@H](n2cnc3c(N4CCN(CCO)CC4)ncnc32)C1 | -0.685 |  |
| CCOC(=O)C1CCCN(C(=O)c2ccc(N(C)C)cc2)CC1 (stereo unspecified) | -17.9 |  |
| COc1cc(Cl)c(C)cc1NC(=O)CN1CCCCCC1 | 0.785 |  |
| COC(=O)c1cc(CNC(=O)CC(C)c2ccccc2)ccc1OC (stereo unspecified) | 9.19 |  |
| O=C(OCC(=O)N1CCN(C(=O)c2ccco2)CC1)c1cccc(O)c1 | 10.2 |  |
| CC(=O)Nc1ccc(NC(=O)COC(=O)c2ccccc2C(=O)c2ccccc2)cc1 | -29.4 |  |
| COc1ccc(CC(=O)NC(C)CCc2ccccc2)cc1 (stereo unspecified) | 0.105 |  |
| Cn1c(=O)n(C)c2cc(C(=O)Nc3ccc(Br)cc3)ccc21 | -17.5 |  |
| CC(C)c1ccc(NC(=O)C2CCCN(S(=O)(=O)c3cccnc3)C2)cc1 (stereo unspecified) |  | 16.4 µM (active) |
| CCOC(=O)C1CCCN(C(=O)CSc2nnc3nc(C)cc(C)n23)C1 (stereo unspecified) |  | 25.9 µM (active) |
| C[C@H]1CN([C@@H](C)CO)S(=O)(=O)c2ccc(-c3cccc(F)c3)cc2O[C@@H]1CN(C)C | -11.3 |  |
| CC(=O)Nc1nc(N(C)C)nc(N(C)C)n1 | 2.3 |  |
| c1coc(CNc2ncnc3ccccc23)c1 |  | 7.08 µM (active) and 10.3 µM (active) |

| SMILES | activity change, negative = growth inhibition [%] | Potency |
| --- | --- | --- |
| COc1ccc(CC(=O)Nc2ccccc2NC(=O)c2ccco2)cc1OC | -0.664 |  |
| CC(=O)c1ccc[n+](C(C)CCC(C)[n+]2cccc(C(C)=O)c2)c1 (stereo unspecified) | 22.8 |  |
| CN=C1C=C/C(=N/N=c2\ccn(O)cc2C)C=C1C | 2.23 |  |
| CN(CC(=O)Nc1ccc(S(=O)(=O)N2CCCC2)cc1)Cc1ccc(Cl)c(Cl)c1 | -74.4 |  |
| O=C(COC(=O)c1c2c(nc3ccccc13)CCCC2)c1ccc(Br)s1 |  | 8.2 µM (active) |
| O=C(Nc1cccc2cccnc12)c1ccc2sc([C@H]3C[C@H](O)[C@@H](CO)O3)nc2c1 |  | 18.4 µM (active) |
| CC(=O)c1cccc(-c2cnc3c(NC=O)cc(-c4ccccc4Oc4ccccc4)cn23)c1 |  | 14.6 µM (active) |
| CC(C)C(NC(=O)c1c(F)cccc1F)C(=O)NNC(=O)c1ccccc1 (stereo unspecified) | 16.2 |  |
| CC(C)(C)c1cc(P(=O)(c2ccccc2)c2ccccc2)ccc1O | -13.8 |  |
| CCCCc1nc2ccc(F)cc2cc1C | -17.5 |  |
| [O-][n+]1ccc(OCc2ccccc2)cc1 | -4.31 |  |
| CN1CCN(c2ncc3c(n2)CC(c2ccccc2F)CC3=O)CC1 (stereo unspecified) | -27.4 |  |
| CC1CCCN(C(=O)CN2C(=O)c3ccccc3S2(=O)=O)C1 (stereo unspecified) | -12.1 |  |
| CCOC(=O)c1ccc(NC(=O)c2c(N)n(C)c(=O)[nH]c2=O)cc1 | -12.4 |  |
| COc1ccccc1OCc1ccc(C(=O)N2CCN(C)CC2)o1 | 7.63 |  |
| CC1(C(=O)NCc2ccccc2)CSCC(=O)N1CCCN1CCOCC1 (stereo unspecified) | 22.5 |  |
| CN(CC(=O)O)C(=O)c1ccccc1 | 1.89 |  |
| CCOc1ccc(N/C(N)=N/c2nc(C)c(C)c(=O)[nH]2)cc1 | -2.74 |  |
| CCOc1ccc(NC(=O)C2CCN(S(=O)(=O)c3cc(-c4noc(C)n4)ccc3C)CC2)cc1 | -26.3 |  |
| Cc1cc2c(cc1C)C(c1cccc(OC(C)C)c1)CC(=O)N2 (stereo unspecified) |  | 16.4 µM (active) |
| Cc1cccc(-c2nc3ccccc3c(=O)n2NC(=O)Cc2ccc(Cl)cc2)c1 | 7.87 |  |
| CC1CN(C(=O)CCC(=O)NCc2cccnc2)c2ccccc2O1 (stereo unspecified) | -11.9 |  |
| CN(Cc1ccccc1)S(=O)(=O)c1nnc(NC(=O)c2ccccc2F)s1 | -20.1 |  |

| SMILES | activity change, negative = growth inhibition [%] | Potency |
| --- | --- | --- |
| CCCC(=O)OCC(=O)Nc1cc(Cl)ccc1[N+](=O)[O-] | 6.39 |  |
| CCOc1ccc(S(=O)(=O)NCC2CCCO2)cc1 (stereo unspecified) | 14.8 |  |
| O=C(c1ccco1)N1CCN(C(=S)Nc2cc(F)cc(F)c2)CC1 | -16.4 |  |
| COc1cc(CN(C(=O)c2ccccc2Br)c2ccccn2)cc(OC)c1OC |  | 18.4 µM (active) |
| C/C(=C/C(=O)N1CCN(C)CC1)C(=O)O | -0.12 |  |
| O=C(NCCCN1CCN(C2CCCCC2)CC1)Nc1ccccc1C(F)(F)F | 6.84 |  |
| Nc1ccn(C2CC(O)C(CO)O2)c(=O)n1 (stereo unspecified) | -0.714 |  |
| COc1cc(CN2CCC(n3nccc3NC(=O)CCCc3ccccc3)CC2)ccc1O | -29.8 |  |
| Cc1ccc(NS(=O)(=O)c2cn(C)c(=O)n(C)c2=O)c(C)c1 | -5.84 |  |
| COc1ccc(-c2cn(-c3ccc(C)cc3)c(=O)n2CC(=O)Nc2ccc(OC)c(OC)c2)cc1 | -7.15 |  |
| O=C(Nc1cccc2cccnc12)c1cccc(Cl)c1 | -16.5 |  |
| O=C(c1ccc(CSc2ccccc2)cc1)N1CCCCCC1 | -29.9 |  |
| CN(Cc1ccco1)c1cc(-c2ccccc2C(F)(F)F)ncn1 | -12.8 |  |
| CC1CCCCC1NC(=O)COC(=O)Cc1ccc(Br)cc1 (stereo unspecified) | -0.277 |  |
| N=c1n(CCc2ccccc2)c2ccccc2n1Cc1ccccc1F |  | 7.31 µM (active) |
| O=C(COc1ccc(F)cc1)N(CC1=CCS(=O)(=O)C1)c1ccccc1 | -20.9 |  |
| C/C(=N\NC(=O)OC(C)(C)C)c1ccc[nH]1 | -10.6 |  |
| CC(=O)N1CCN(CC(c2ccccc2)c2ccccc2)CC1 | -27.6 |  |
| CS(=O)(=O)N1CCN(CC(=O)NC2CCCC2)CC1 | 3.9 |  |
